Results as given in ChEMBL document CHEMBL4513216, “Probing the Open Global Health Chemical Diversity Library for Multistage-Active Starting Points for Next-Generation Antimalarials” (ACS Infect Dis, 2020).
Screen size: about 65,000 compounds; about 2,100 (3.2%) showed an effect of 50% or more. The median lay at about -52%. The entries come from a sample that favours strong results as a whole.

Test system: Plasmodium falciparum
Assay: Screen against P. falciparum Asexual Blood Stage (ABS), at 5uM
Assay type: functional, Dd2
Conditions: tested at 5 uM

Row | Structure (SMILES) | INHIBITION [%]
1 | Cc1cc(C)c2[nH]c(C)c(CC(=O)N(C)CCN(C)C)c2c1 | 61.9
2 | O=C(COc1ccc(Cl)cc1Cl)N1CCCSCC1CN1CCOCC1 (stereo not drawn) | -30
3 | CC(O)CN1CCC(CNCc2cccc(Cl)c2)CC1 (stereo not drawn) | 87.9
4 | CCCN(C(=O)c1cccnc1)c1nc2c(s1)CCc1c-2cnn1C | 82.4
5 | CCC(O)Cn1cc(C2=CCN(Cc3ccc(OC)cc3)CC2)cn1 (stereo not drawn) | 68.7
6 | O=C(Cc1ccsc1)N1C[C@@H]2OCCN(CC3CC3)[C@@H]2C1 | -48
7 | COc1cccc(OC)c1CNC(Cc1ccsc1)c1ccc(C)cn1 (stereo not drawn) | 92.5
8 | Cc1cc(CN2CC[C@H]3C[C@H](c4nccs4)O[C@@H]3C2)no1 | -108
9 | COc1ccc2ncn(Cc3ncc[nH]3)c(=O)c2c1 | -84.2
10 | Cc1nc(-c2ccc(F)c(F)c2)cc(C2CCNCC2)n1 | 84.1
11 | COc1ccc(C(=O)N2CCOC3(CNCCOC3)C2)c(OC)n1 (stereo not drawn) | -97.3
12 | CCOCCN1C[C@H](C(=O)Nc2cccnc2)[C@@H]2CCO[C@@H]2C1 | -9.46
13 | CC(=O)N1CCC(CCNC(C)Cc2ccc(F)cc2)CC1 (stereo not drawn) | -0.762
14 | CCCOc1cc(Cl)c(CN2CCNC(C(=O)NC3CC3)C2)cc1OC (stereo not drawn) | 75.4
15 | CC(C)(C)c1cc(=O)[nH]c(C2(N)CCCC2)n1 | -59.9
16 | O=C(C[C@@H]1COC[C@H]2CN(C3CCC3)C[C@@H]12)NCc1cccnc1 | -138
17 | COCCCN1CCCN(C(C)C(=O)Nc2cccc(I)c2)CC1 (stereo not drawn) | 90
18 | O=C(Nc1cccnc1)[C@@H]1COC[C@H]2CN(C3CCCC3)C[C@H]21 | -20.2
19 | CN1CCc2nc3c(c(N)c2C1)CCCN3C | -7.55
20 | Cc1cc(CN(C)C(=O)CN2CCCC2=O)no1 | -32.3
21 | CCS(=O)(=O)NC[C@]12COC[C@H]1CN(Cc1ccccn1)C2 | -30.3
22 | CC(C)(O)CNc1ccc(C#N)c(C(F)(F)F)c1 | -74.3
23 | Cc1ccc(CN2C[C@@H]3CN(c4ncc(F)cn4)C[C@@H]3C2)cc1 | -37
24 | O[C@@H]1CCN(CC2CC2)[C@H]1Cc1ccccc1 | 63.2
25 | Cc1ccc(-c2noc(CC[C@@H]3CCCN4CCCC[C@H]34)n2)nn1 | -74.3
26 | CCn1cc(CN2CCCCC2CCn2ccnc2C)cc1C#N (stereo not drawn) | 78.2

Row | Structure (SMILES) | INHIBITION [%]
27 | CCn1nc(C)c(CN2CCNCC2)c1C | -86.35
28 | CN1CCN(Cc2ccsc2)Cc2cccnc21 | -81
29 | FC(F)Oc1ccccc1CN1CCCC(c2nccn2CC2CC2)C1 (stereo not drawn) | 86.4
30 | Cc1noc(C)c1CN(Cc1cccnc1)C1CN2CCC1CC2 (stereo not drawn) | -110
31 | CCCn1cc(C(=O)NCCS(N)(=O)=O)c2ccccc21 | -25.6
32 | Cc1ccc(N2C[C@@H]3OCCN(CC4CC4)[C@@H]3C2)nn1 | -167
33 | Cc1ccc([C@]2(O)CC[C@H]3CN(Cc4ccccc4F)C[C@H]32)nc1 | 20.6
34 | Cc1cnccc1NCCNC1CCN(CC(C)C)CC1 | 80
35 | Cc1nc(CN2CCN(C(=O)Cc3cccc(Cl)c3)CC2)no1 | -18.4
36 | CC(Cn1ccnc1)NCc1csc2c1CCCC2 (stereo not drawn) | 22.3
37 | COc1ccc(Cl)cc1CN(C)C(=O)CN1C(=O)CCC1C (stereo not drawn) | -38.8
38 | c1ccc(CO[C@@H]2CO[C@@]3(CCN(Cc4ccccn4)C3)C2)nc1 | -34.3
39 | Cc1ccc(C(CCNCCCN(C)C)C2CCOC(C)(C)C2)cc1 (stereo not drawn) | 83.6
40 | O=c1c2ccccc2cnn1Cc1cncn1C1CC1 | -100
41 | c1ccc(Cn2cccn2)c(CN2CCC3(CCCNC3)C2)c1 (stereo not drawn) | 85
42 | Cc1cc(C)nc(Nc2ccc(C3CCCCN3)cn2)n1 (stereo not drawn) | -64.1
43 | O=C1NC2(CCCCC2)c2nnnn2-c2ccc(Br)cc21 | -67.2
44 | CCCN1C[C@@H]2CC[C@H]1CN(C(=O)Cn1c(C)cc(C)nc1=O)C2 | -79.2
45 | O=C(NC[C@H]1C[C@@H]2CCN1C[C@@H]2CN1CCOCC1)Nc1ccccc1 | -40.4
46 | CN1CCCc2c1nc1c(c2N)CCCC1 | 75.8
47 | CC(C)(C)c1cc(=O)[nH]c(C2(N)CCCCC2)n1 | -114
48 | O=C(c1ccc[nH]1)N1CCC2(CCCN2Cc2cccnc2)CC1 | -9.26
49 | Cc1c(C2SCC(=O)Nc3c2c(O)nn3C2CCCC2)cnn1C (stereo not drawn) | -70.4
50 | Cc1cc(N2CCCC(c3[nH]ncc3Cc3ccccc3)C2)nc(N)n1 (stereo not drawn) | 73.6
51 | COc1ccc(Cl)cc1CC(=O)N1CCN(CCO)CC1 | -118
52 | Cc1nc(CN2C[C@@H]3CN(C(=O)c4ccncc4)C[C@@H]3C2)cs1 | -67.5

Row | Structure (SMILES) | INHIBITION [%]
53 | Cc1cccc(CC(=O)N2CCCC(N(C)CCCN(C)C)C2)c1 (stereo not drawn) | -40.55
54 | Cn1cc(CN2CCCC(CCc3ccc(F)cc3F)C2)cn1 (stereo not drawn) | 89.3
55 | Cc1ccc(CN2C[C@@H]3CCCO[C@@H]3[C@H](N(C)Cc3ccco3)C2)s1 | 74.2
56 | CN(C)C(=O)CN1CCOCC2(C1)CN(c1ncccn1)CCO2 (stereo not drawn) | -97
57 | Cc1noc(C)c1CN1C(=O)[C@@H]2CC[C@H]1CN(Cc1cscn1)C2 | -41.1
58 | Cc1cnc(N2CCc3c(cnc(C)c3C(=O)O)C2)nc1 | -89.7
59 | COc1ccccc1CN(C)C(=O)CN1CC(n2nc(C)cc2C)C1 | 78.2
60 | CCNCCc1nc2cc(F)ccc2[nH]1 | -115
61 | COc1ccc(CN2CC[C@@H](O)[C@@H]2Cc2ccccc2)cc1 | 80.7
62 | CNS(=O)(=O)c1cccc(C(C)NCc2ccccc2OC)c1 (stereo not drawn) | 86.6
63 | c1nc(N2CCOCC2)nc2c1COCC21CCN(CC2CC2)C1 (stereo not drawn) | -12.1
64 | CC(Cc1ccccc1Br)NC(=O)CCS(C)(=O)=O (stereo not drawn) | -38.5
65 | Cc1cccc(OCC2CCCN(C(=O)CN(C)C3CCNCC3)C2)c1 (stereo not drawn) | 73.8
66 | N#CC1CCCN(c2nc(-c3ccccc3)nc3c2CCNCC3)C1 (stereo not drawn) | 79.9
67 | c1cncc(CO[C@H]2CN(Cc3ccco3)[C@@H]3COC[C@H]23)c1 | -14.4
68 | c1cncc(N2CCOCC3(CCCN(Cc4cccs4)C3)C2)c1 (stereo not drawn) | 55.5
69 | CCc1noc(CN2CCOC3(CCCC3)C2)n1 | -159
70 | CC(C)Nc1cc(-c2c[nH]nc2C2CCN(C(=O)C3CC3)C2)ccn1 (stereo not drawn) | 80.9
71 | Cc1nc(CN2CCO[C@H]3CN(C(=O)c4ccncc4)C[C@H]32)cs1 | -109
72 | CCN(CC)C(=O)c1ccc(NC(=O)CNc2ccc(Br)cc2F)cc1 | -171
73 | Cc1cc(C2CCCN(CC(=O)Nc3nc4c(s3)CCC4)C2)n[nH]1 (stereo not drawn) | 86.9
74 | Cc1c(CC(=O)N2CCN(C(C)C)CC2)nnn1-c1ccccc1 | -40.6
75 | O=C(c1ccccc1F)N1CC2(CCNCC2)c2cc(Cl)ccc21 | 77
76 | Cc1nc(O)cc(CN2CC=C(c3cnn(-c4ccccc4)c3)CC2)n1 | -90.2
77 | COC[C@H](C)Nc1cc(C)c2ccc(SC)cc2n1 | 75.5
78 | Cc1nc(C2CCN(C)CC2)cc(N2CCOc3ccc(Cl)cc3C2)n1 | 70.7

Row | Structure (SMILES) | INHIBITION [%]
79 | CCC1CN(CC(=O)NCCN2CCCCCC2)c2ccccc2S1 (stereo not drawn) | 73.8
80 | CCCOc1ccccc1CN[C@@H]1CCC[C@H]1Cc1cc(C)no1 | 84.9
81 | CN(C)[C@@H]1CN(C(=O)Cc2ccccc2)[C@@H]2CCCO[C@H]12 | -9.86
82 | O=C(Cc1ccsc1)N1C[C@@H]2OCCN(CC3CCCO3)[C@@H]2C1 (stereo partly drawn) | -85.3
83 | Cc1ccc(NCCCNC(=O)C2CCCN(Cc3ccco3)C2)nc1 (stereo not drawn) | 70.6
84 | COc1cccc(Cn2cc(C3=CCN(CCO)CC3)cn2)c1 | 54.2
85 | COc1ccccc1C1(CNCc2ccc(C#N)cc2)CCOCC1 | 76.6
86 | O=C([C@H]1C[C@H]2OCC[C@H]2N(Cc2ccncc2)C1)N1CCCCO1 | -62.9
87 | CCN1CCCC12CCCN(c1ncccn1)C2 (stereo not drawn) | -31.8
88 | O=C(c1ccc(Cn2ccccc2=O)o1)N1CCC2(CC1)OCCO2 | 1.12
89 | CCOCCCn1c(NC(=O)c2cc(C)on2)nc2ccccc21 | 71.5
90 | Cc1cc(N(C)C)nc(N2CCCC2c2cccnc2)n1 (stereo not drawn) | -15.1
91 | Cc1[nH]c2ccc(CNC3CCN(Cc4ccccn4)CC3)cc2c1C | 93.6
92 | COc1cccc(CC(C)NCC(=O)Nc2ccccc2C)c1 (stereo not drawn) | -75
93 | CC1=N[C@@]2(CC[C@@H]3CN(Cc4ccccc4C)C[C@@H]32)C(=O)N1CC1CC1 | 85.1
94 | Cc1cc(C)c2c(NCCC34CCCN3CCC4)ncnc2n1 | -48.6
95 | CCN1CCCC(CNC(=O)C2(c3cc(C)cc(C)c3)CCC2)C1 (stereo not drawn) | 75.8
96 | CN(C)CCN1C(=O)CCCC12CCCN(Cc1cccs1)C2 (stereo not drawn) | 73.5
97 | Cc1cc(CN2CCN(C(=O)Cc3ccccc3F)CC2)on1 | -206
98 | Cc1csc([C@@H]2C[C@@H]3CCN(Cc4cc(C)on4)C[C@H]3O2)n1 | -19.3
99 | Cc1ccc(N2C[C@@H]3CN(Cc4ccsc4)CCO[C@@H]3C2)nn1 | -56.6
100 | CCCN1CCN(C(=O)Cc2cccnc2)[C@H]2CS(=O)(=O)C[C@H]21 | -103
101 | COc1cccc(CNC(CN2CCN(C)CC2)c2ccccc2)c1 (stereo not drawn) | 82
102 | CN(Cc1ccsc1)c1nc(-c2ccccn2)nc2c1CCNCC2 | 79.7
103 | COCCN1C[C@@H]2[C@@H](OC)CCN(C(=O)Cc3ccccc3)[C@@H]2C1 | -25
